Assay results taken from PubChem BioAssay (Tox21).
A number with no mark means an inactive call. Results filed as inconclusive are left out. Entries that show only a call come without a potency. The source made the active and inactive calls. Unless noted, calls follow the shape of the dose curve; as a rule, active = well fitted curve in the direction sought with a large enough effect in the repeat runs; inconclusive = weak or mixed curves; inactive = no such curve, though single readings can be large; an effect the other way counts as inactive or inconclusive.

Columns and labels:
[1] = qHTS assay to identify small molecule agonists of the RXR signaling pathway - cell viability counter screen (AID 1159529); also: nearly all actives have a fitted effect of over 50% in size
How it was run: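 RXR-alpha-UAS-bla HEK 293T cells in medium with 2% charcoal-stripped FBS were pre-incubated 5 hr, then compound-treated 16 hr at 37 C. Viability was read by CellTiter-Glo luminescence in the same wells as the beta-lactamase assay, with tetraoctyl ammonium bromide as positive control.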

[2] = qHTS assay to identify small molecule antagonists of the retinoid acid receptor (RAR) signaling pathway - cell viability counter screen (AID 1159551); also: nearly all actives have a fitted effect of over 35% in size
How it was run: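 C3RL4 RARE-luciferase cells, 1,000/well, incubated overnight, then dosed with compound plus 1 uM retinol (final). After 6 hr at 37 C, viability read by CellTiter-Glo ATP luminescence following 30 min at room temperature.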

[3] = qHTS assay to identify small molecule antagonists of the retinoic acid receptor (RAR) signaling pathway (AID 1159552; also: nearly all actives have a fitted effect of over 50% in size)
How it was run: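 Retinol signaling pathway inhibitors screened in C3RL4 RARE-luciferase reporter cells seeded overnight at 37 C, then compounds added with 1 uM (final) retinol as pathway substrate. After 6 hr at 37 C, luciferase luminescence read after 30 min at room temperature.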

[4] = qHTS assay to identify small molecule agonists of the retinoic acid receptor (RAR) signaling pathway (AID 1159553); settings: C3RL4 RARE luciferase reporter, agonist, 6 h; activation: at 73.3 µM (top of the series)
How it was run: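 C3RL4 RARE-luciferase cells were seeded at 1,000/well and grown overnight at 37 C, then exposed to compounds for 6 hr at 37 C, 5% CO2. Luciferase reagent was added and luminescence was read after 30 min at room temperature.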

[5] = qHTS assay to identify small molecule antagonists of the estrogen related receptor (ERR) signaling pathway from Tox21 library - cell viability counter screen (AID 1224834); also: nearly all actives have a fitted effect of over 30% in size
How it was run: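 ERR reporter cells, 2,000 per well, rested 6 h, then exposed to compound in DMSO for 17.5 hours at 37 C. Viability read as fluorescence after 30 min with CellTiter-Fluor.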

[6] = qHTS assay to identify small molecule agonists of the constitutive androstane receptor (CAR) signaling pathway - cell viability counter screen (AID 1224836); also: nearly all actives have a fitted effect of over 45% in size
How it was run: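 HepG2 cells stably carrying hCAR and a CYP2B6-2.2kb reporter; 15-concentration compounds plus PK11195 (final 0.75 uM), 23 hr at 37 C/5% CO2. Viability read by CellTiter-Fluor fluorescence.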

[7] = qHTS assay to identify small molecule antagonists of the constitutive androstane receptor (CAR) signaling pathway - cell viability counter screen (AID 1224837); also: nearly all actives have a fitted effect of over 45% in size
How it was run: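 HepG2 cells stably carrying hCAR and CYP2B6-2.2kb reporter, stimulated with 50 nM CITCO and compounds at 15 concentrations for 23 h at 37 C. Viability measured by CellTiter-Fluor fluorescence.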

[8] = qHTS assay to identify small molecule agonists of the estrogen related receptor signaling pathway with the pleiotropic PPARgamma coactivator (PGC) from Tox21 10K library (AID 1224842); also: nearly all actives have a fitted effect of over 15% in size
How it was run: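 PGC/ERR reporter cells (NTP line) were seeded 2,000 per well, rested 6 h at 37 C/5% CO2, then pin-dosed with compounds in DMSO for 18 h at 37 C; luciferase read by One-Glo luminescence after 30 min at room temperature.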

[9] = target: Thyrotropin receptor (Homo sapiens) (UniProt P16473); test: qHTS assay to identify small molecule agonists of the thyroid stimulating hormone receptor (TSHR) signaling pathway (AID 1224843; calls by dose curve; also: nearly all actives have a fitted effect of over 45% in size)
How it was run: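 TSHR-expressing HEK293 cells (800 per well) were exposed to compounds for 30 min at room temperature. cAMP was then detected by HTRF competition with cAMP-d2 and anti-cAMP cryptate, read after 1 h at room temperature. Fifteen concentrations, triplicate.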

[10] = qHTS assay to identify small molecule agonists of the hypoxia (HIF-1) signaling pathway - cell viability counter screen (AID 1224844; calls by dose curve; also: nearly all actives have a fitted effect of over 50% in size)
How it was run: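 HRE-bla ME-180 cells, 2,000/well in 0.5% dialyzed FBS medium, treated 17 h at 37C with compounds. Viability read in the same wells as the bla reporter, by CellTiter-Glo luminescence after 30 min at room temperature.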

[11] = qHTS assay to identify small molecule agonists of H2AX (AID 1224845; active = well fitted activation curve with a large enough effect in the signal ratio in the repeat runs, not every such curve was filed as active; the % refers to the signal ratio)
How it was run: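 Wild-type CHO-K1 cells plated overnight, then exposed 3 hr at 37C to compounds at 15 concentrations (0.76% DMSO). Lysed, then HTRF anti-pH2AX(S139)-cryptate/anti-H2AX-d2 detection after 24 hr at room temperature; emissions 665 and 620 nm.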

[12] = qHTS assay to identify small molecule antagonists of the estrogen related receptor (ERR) signaling pathway from Tox21 library (AID 1224848); also: nearly all actives have a fitted effect of over 50% in size; also: potency is read from the fitted curve at half-maximal effect
How it was run: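 Cells: ERR line, 2,000/well; 6 h preincubation 37 C/5% CO2. Cpd in DMSO via pin tool; 18 h, 37 C. ONE-Glo, 30 min RT, luminescence.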

[13] = qHTS assay to identify small molecule agonists of the estrogen related receptor (ERR) signaling pathway from Tox21 library (AID 1224849; calls by dose curve; also: nearly all actives have a fitted effect of over 15% in size)
How it was run: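 ERR reporter cells (NTP line) pre-incubated 6 hours at 37 C, then exposed to compounds for 18 hours at 37 C. ONE-Glo luciferase luminescence was read after 30 minutes at room temperature.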

[14] = target: Luciferin 4-monooxygenase (Photinus pyralis) (UniProt P08659); test: qHTS assay to identify small molecule inhibitors of firefly luciferase (AID 1224835); also: nearly all actives have a fitted effect of over 25% in size
How it was run: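 Quantitative HTS format; KM concentrations of both substrates. Purified P. pyralis FLuc activity quantified from luminescence images.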

[15] = qHTS assay to identify small molecule antagonists of the estrogen related receptor signaling pathway with the pleiotropic PPARgamma coactivator (PGC) from Tox21 10K library - cell viability counter screen (AID 1224840; active = well fitted cell-killing curve with a large enough effect in the repeat runs, not every such curve was filed as active; also: nearly all actives have a fitted effect of over 40% in size)
How it was run: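 PGC/ERR cells (2,000/well) plated 6 h, then compound-treated for 17.5 h at 37 C. Viability measured by CellTiter-Fluor fluorescence after 30 min at 37 C, multiplexed with the pathway assay.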

[16] = qHTS assay to identify small molecule agonists of the hypoxia (HIF-1) signaling pathway (AID 1224846; active = well fitted activation curve with a large enough effect in the signal ratio in the repeat runs, not every such curve was filed as active; the % refers to the signal ratio)
How it was run: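 HRE-bla ME-180 beta-lactamase reporter cells in medium with 0.5% dialyzed FBS, pre-incubated 5 h then exposed to compounds 17 h at 37C, 5% CO2; reporter induction read with CCF4-AM FRET substrate.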

[17] = target: Nuclear receptor subfamily 1 group I member 3 (Homo sapiens) (UniProt Q14994); test: qHTS assay to identify small molecule antagonists of the constitutive androstane receptor (CAR) signaling pathway (AID 1224838); also: nearly all actives have a fitted effect of over 40% in size; also: potency is read from the fitted curve at half-maximal effect
How it was run: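 HepG2 cells stably carrying hCAR and a CYP2B6-2.2kb luciferase reporter, seeded 4 hrs before compound (15 concentrations). Stimulated with 50 nM CITCO for 24 hr at 37 C. ONE-Glo luminescence read after 30 min at room temperature.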

[18] = qHTS assay to identify small molecule agonists of H2AX - cell viability counter screen (AID 1224847; calls by dose curve; also: top concentration of the series differs between compounds; nearly all actives have a fitted effect of over 30% in size)
How it was run: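 CHO-K1 cells plated overnight at 37C, then exposed 3 h at 37C to compounds at 15 concentrations (0.76% DMSO final). Viability by CellTiter-Glo luminescence after 30 min at room temperature.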

[19] = target: Nuclear receptor subfamily 1 group I member 3 (Homo sapiens) (UniProt Q14994); test: qHTS assay to identify small molecule agonists of the constitutive androstane receptor (CAR) signaling pathway (AID 1224839); also: nearly all actives have a fitted effect of over 15% in size
How it was run: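 HepG2 cells stably co-transfected with hCAR and a CYP2B6-2.2kb luciferase reporter; compounds at 15 concentrations with 0.75 uM PK11195 present. After 24 hr at 37 C, luciferase read by ONE-Glo luminescence.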

[20] = qHTS assay to identify small molecule antagonists of the estrogen related receptor signaling pathway with the pleiotropic PPARgamma coactivator (PGC) from Tox21 10K library (AID 1224841; call rule not given here)
How it was run: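 PGC/ERR cell line, 2,000 cells/well, pre-incubated 6 hours at 37 C, then exposed to compounds for 18 hours at 37 C; luciferase read with One-Glo luminescence after 30 min at room temperature.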

Nuclear receptor subfamily 1 group I member 3 (Homo sapiens), sequence (Q14994 whole entry, looked up): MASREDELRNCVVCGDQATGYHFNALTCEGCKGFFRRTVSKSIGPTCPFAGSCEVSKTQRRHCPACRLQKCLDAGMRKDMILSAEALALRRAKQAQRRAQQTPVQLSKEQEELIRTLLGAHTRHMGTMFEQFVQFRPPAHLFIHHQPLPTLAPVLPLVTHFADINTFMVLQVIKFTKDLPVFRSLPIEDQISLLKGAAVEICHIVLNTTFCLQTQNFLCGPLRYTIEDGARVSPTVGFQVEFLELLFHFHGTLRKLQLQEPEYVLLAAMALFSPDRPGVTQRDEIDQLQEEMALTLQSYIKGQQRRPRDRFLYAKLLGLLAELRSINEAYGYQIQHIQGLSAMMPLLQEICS
Thyrotropin receptor (Homo sapiens), sequence (P16473 whole entry, looked up): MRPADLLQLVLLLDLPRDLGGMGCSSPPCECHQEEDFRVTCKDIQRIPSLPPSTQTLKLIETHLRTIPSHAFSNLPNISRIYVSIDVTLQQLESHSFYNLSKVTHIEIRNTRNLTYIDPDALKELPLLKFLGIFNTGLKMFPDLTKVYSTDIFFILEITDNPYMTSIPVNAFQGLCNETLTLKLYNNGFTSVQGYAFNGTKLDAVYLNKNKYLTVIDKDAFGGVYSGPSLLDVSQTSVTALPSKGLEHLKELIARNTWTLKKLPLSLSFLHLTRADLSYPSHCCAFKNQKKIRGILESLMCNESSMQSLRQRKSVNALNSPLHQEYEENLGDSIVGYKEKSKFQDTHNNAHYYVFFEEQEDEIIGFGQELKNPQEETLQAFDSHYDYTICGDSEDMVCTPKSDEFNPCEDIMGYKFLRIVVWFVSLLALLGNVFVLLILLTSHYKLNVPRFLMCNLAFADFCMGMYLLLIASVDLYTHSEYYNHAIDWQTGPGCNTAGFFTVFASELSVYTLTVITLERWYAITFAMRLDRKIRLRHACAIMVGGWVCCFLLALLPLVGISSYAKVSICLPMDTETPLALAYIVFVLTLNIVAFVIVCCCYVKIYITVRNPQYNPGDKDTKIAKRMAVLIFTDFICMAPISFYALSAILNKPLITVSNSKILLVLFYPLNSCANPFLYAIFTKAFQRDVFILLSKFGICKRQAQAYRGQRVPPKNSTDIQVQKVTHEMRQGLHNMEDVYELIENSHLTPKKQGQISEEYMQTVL
Luciferin 4-monooxygenase (Photinus pyralis), sequence (P08659 whole entry, looked up): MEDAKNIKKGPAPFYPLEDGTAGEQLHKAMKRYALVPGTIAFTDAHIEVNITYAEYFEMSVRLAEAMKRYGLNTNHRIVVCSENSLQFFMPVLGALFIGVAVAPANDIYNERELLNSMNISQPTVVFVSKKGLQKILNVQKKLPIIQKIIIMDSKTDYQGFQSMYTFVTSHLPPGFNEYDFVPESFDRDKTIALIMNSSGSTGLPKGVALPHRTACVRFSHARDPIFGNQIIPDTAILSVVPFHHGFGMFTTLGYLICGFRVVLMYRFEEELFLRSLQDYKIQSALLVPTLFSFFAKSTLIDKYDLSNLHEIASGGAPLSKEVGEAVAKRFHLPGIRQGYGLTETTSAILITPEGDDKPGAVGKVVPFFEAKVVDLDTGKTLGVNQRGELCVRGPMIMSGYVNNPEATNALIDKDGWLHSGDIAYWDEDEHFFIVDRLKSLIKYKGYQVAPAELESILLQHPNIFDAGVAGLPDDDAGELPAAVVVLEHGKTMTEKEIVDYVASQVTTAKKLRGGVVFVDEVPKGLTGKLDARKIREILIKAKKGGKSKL

C1=CCC(c2ccccc2)CC1 (stereo not given)
outcome [1]: inactive
outcome [2]: inactive
Potency [3]: inactive
Potency [4]: inactive
Potency [5]: inactive
outcome [6]: inactive
Potency [7]: inactive
outcome [8]: inactive
outcome [9]: inactive
outcome [10]: inactive
outcome [11]: inactive
Potency [12]: inactive
outcome [13]: inactive

Cc1nc(C)nc(N2C[C@@H](C)N(c3ccnc([C@@H](C)O)n3)[C@@H](C)C2)n1
outcome [1]: inactive
outcome [2]: inactive
Potency [3]: inactive
Potency [4]: inactive
Potency [14]: inactive
outcome [6]: inactive
Potency [7]: inactive
outcome [15]: inactive
outcome [8]: inactive
outcome [9]: inactive
outcome [10]: inactive
outcome [11]: inactive
outcome [16]: inactive
Potency [12]: 13.3 µM (active)
outcome [13]: inactive

Cc1ccc2c(c1)c1c3n2CCNC3CCC1 (stereo not given)
outcome [1]: inactive
outcome [2]: inactive
Potency [3]: inactive
Potency [4]: inactive
Potency [14]: inactive
Potency [17]: 0.75 µM (active)
outcome [15]: inactive
outcome [9]: inactive
outcome [10]: inactive
outcome [11]: inactive
Potency [18]: inactive

CC(C)CCCC(C)CC=O (stereo not given)
outcome [1]: inactive
outcome [2]: inactive
Potency [3]: inactive
Potency [4]: inactive
Potency [14]: inactive
outcome [6]: inactive
Potency [7]: inactive
outcome [15]: inactive
outcome [10]: inactive
outcome [11]: inactive
outcome [16]: inactive
Potency [18]: inactive

O=CO
activity change, negative = cytotoxicity [1]: 0.323% [at 6.97 µM]
activity change, negative = cytotoxicity [2]: 2.98% [at 8.39 µM]
activity, negative = inhibition [3]: -7.08% [at 8.39 µM]
activation [4]: -3.33% [at 8.36 µM]
viability change, negative = cytotoxic [6]: 2.87% [at 8.39 µM]
activity change, negative = cytotoxicity [7]: -0.437% [at 8.39 µM]
activity, negative = inhibition [17]: -2.01% [at 8.39 µM]
activation [19]: -3.71% [at 8.39 µM]
viability change, negative = cytotoxic [15]: -0.178% [at 8.39 µM]
activity, negative = inhibition [20]: 4.47% [at 8.39 µM]
activation [8]: -0.64% [at 8.39 µM]
activity change, negative = cytotoxicity [10]: -0.151% [at 6.97 µM]
activation [16]: -0.756% [at 7.01 µM]
activity change, negative = cytotoxicity [18]: 0.103% [at 14 µM]
activity, negative = inhibition [12]: -2.33% [at 8.39 µM]
activity change, positive = activation [13]: -1.2% [at 8.39 µM]

OC(CCN1CCCCC1)(c1ccccc1)c1ccccc1
outcome [1]: inactive
outcome [2]: inactive
Potency [3]: inactive
Potency [4]: inactive
Potency [5]: inactive
outcome [6]: inactive
Potency [7]: inactive
outcome [15]: inactive
outcome [10]: inactive
outcome [11]: inactive
Potency [18]: inactive

CN(C)CCCNCCC#N
outcome [1]: inactive
outcome [2]: inactive
Potency [3]: inactive
Potency [4]: inactive
Potency [14]: inactive
outcome [6]: inactive
Potency [7]: inactive
Potency [17]: inactive
Potency [19]: inactive
outcome [15]: inactive
outcome [10]: inactive
outcome [11]: inactive
outcome [16]: inactive
Potency [18]: inactive

O=C(O)c1c(Cl)ccc(Cl)c1Cl
outcome [1]: inactive
outcome [2]: inactive
Potency [3]: inactive
Potency [4]: inactive
Potency [14]: inactive
outcome [6]: inactive
Potency [7]: inactive
Potency [17]: inactive
outcome [15]: inactive
outcome [9]: inactive
outcome [10]: inactive
outcome [11]: inactive
Potency [18]: inactive

O=C(Nc1cccc(C2=NCCN2)c1)Nc1cccc(C2=NCCN2)c1
activity change, negative = cytotoxicity [1]: 12.6% [at 15.8 µM]
activity change, negative = cytotoxicity [2]: 1.4% [at 19 µM]
activity, negative = inhibition [3]: 6.53% [at 19 µM]
Potency [4]: inactive
activity change, negative = inhibition [14]: -1.49% [at 23.6 µM]
viability change, negative = cytotoxic [6]: 0.131% [at 19 µM]
activity change, negative = cytotoxicity [7]: 1.51% [at 19 µM]
activation (H2AX phosphorylation) [11]: 0.307% [at 31.6 µM]
activation [16]: -0.385% [at 15.8 µM]
activity change, negative = cytotoxicity [18]: 4.49% [at 31.6 µM]

NS(=O)(=O)c1ccc(Cl)c(S(N)(=O)=O)c1
outcome [1]: inactive
outcome [2]: inactive
Potency [3]: inactive
Potency [4]: inactive
Potency [14]: inactive
outcome [6]: inactive
Potency [7]: inactive
outcome [9]: inactive
outcome [11]: inactive
Potency [18]: inactive
